# Laboratory results from PubChem BioAssay AID1777 (Sanford-Burnham Center for Chemical Genomics, 2009).
# About 50 (0.02%) of roughly 280,000 compounds were called active. The sample holds actives, similar compounds and a random draw of the others, so the mix is not that of the screen. Measured potencies and affinities stand elsewhere. Unmarked numbers belong to inactive results. No stated cut-off is given here; in the data, active means activation above about 50% (passing the limit was not always enough); inactive means the rest.
# Biological target: Kappa-type opioid receptor (Homo sapiens) (UniProt P41145)
# Assay: kappa opioid receptor activators – cell-based, luminescence, uHTS, primary screen (AID 1777)
# Conditions: KOR beta-arrestin recruitment, at 10 µM, stronger effect = higher value
# Sequence of Kappa-type opioid receptor (Homo sapiens) (P41145 whole entry, looked up): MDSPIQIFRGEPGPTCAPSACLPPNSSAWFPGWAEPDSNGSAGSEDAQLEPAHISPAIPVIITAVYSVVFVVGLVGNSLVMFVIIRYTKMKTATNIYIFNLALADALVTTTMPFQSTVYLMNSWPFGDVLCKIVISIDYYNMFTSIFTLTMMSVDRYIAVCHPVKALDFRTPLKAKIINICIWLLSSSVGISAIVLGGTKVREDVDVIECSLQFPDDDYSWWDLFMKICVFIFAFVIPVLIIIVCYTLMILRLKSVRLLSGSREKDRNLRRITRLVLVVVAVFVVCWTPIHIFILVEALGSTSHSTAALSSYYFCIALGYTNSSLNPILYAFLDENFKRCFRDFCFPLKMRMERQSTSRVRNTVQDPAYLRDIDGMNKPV
row,SMILES,activation
1,Cc1cc(=O)cc(C)n1-c1ccc(Cl)cc1,1.5%
2,Cc1cc(C)c2cc(CN(Cc3ccc4c(c3)OCO4)Cc3nnnn3Cc3ccco3)c(=O)[nH]c2c1,83.5% (active)
3,COc1ccc(-n2c(C)cc(C(=O)COc3ccc(-n4cnnn4)cc3)c2C)cc1,3.1%
4,Cc1ccc(C(=O)NC(=S)Nc2cccc(NC(=O)c3ccccc3Cl)c2)cc1[N+](=O)[O-],1.9%
5,OCCNCc1ccc(OCc2ccc(Cl)cc2Cl)cc1,-6.2%
6,O=C(c1ccc(=O)[nH]c1)N(Cc1ccco1)C1(C(=O)NC2CCCC2)CCCCC1,6%
7,CCCCN(C(=O)c1cc(CC)c(C)s1)c1c(N)n(CC(C)C)c(=O)[nH]c1=O,-0.3%
8,COc1cccc(CN2CC(C(=O)N(C)Cc3nc(C)cs3)CCC2=O)c1 (configuration not stated),-2.2%
9,C=CCn1c(-c2cccs2)nc2nc3ccccc3nc21,-4.6%
10,Cc1c(NC(=O)c2cccc(S(=O)(=O)N3CCOCC3)c2)c(=O)n(-c2ccccc2)n1C,-7.9%
11,O=C(N/N=C/c1c[nH]c2ccc(Br)cc12)c1ccccn1,4.6%
12,N#C/C(=C\c1ccc(-c2nc3ccccc3s2)o1)C(N)=O,0.2%
13,CCC(C)(C(=O)NC1CCCC1)N(Cc1cccs1)C(=O)Cc1cccs1 (configuration not stated),-0.9%
14,CCOc1nc(NC2CCCC2)nc(N2CCC(C)CC2)n1,-3.8%
15,O=C1CN(CC(=O)N2CCCCC2)c2ccccc2O1,-1.4%
16,O=C(c1ccc([N+](=O)[O-])cc1)N(Cc1ccc(Cl)cc1Cl)N1C(=O)CCCC1=O,-0.8%
17,CCCSc1nnc2n(Cc3ccccc3)c(=O)c3c4c(sc3n12)CCC4,69.7% (active)
18,CS(=O)(=O)c1ccc(NCC2CCCO2)c([N+](=O)[O-])c1 (configuration not stated),-3.6%
19,CC(=O)N1CCC(C(=O)NC2CC(C)(C)Cc3c2cnn3-c2ccc(F)cc2)CC1 (configuration not stated),-2.2%

row,SMILES,activation
1,Cc1cccc(C)c1NC(=O)C1(N(Cc2ccco2)C(=O)Cn2nnnc2N)CCCCC1,-0.3%
2,Cc1ccc(S(=O)(=O)N2CCN(CC(=O)N/N=C/C=C/c3ccccc3)CC2)cc1,0.3%
3,COc1ccc(OC)c2[nH]c(=O)c(CCNC(=S)NC(C)(C)C)cc12,-9%
4,CCOc1ccc(N2C(=O)Nc3ccc(Br)cc3C2(O)C(=O)NCCN(C)C)cc1 (configuration not stated),-0.1%
5,CN(C)/C=C/C(=O)c1ccc(S(=O)(=O)c2ccccc2)cc1,-5%
6,CNC(=S)N(CCc1c(C)[nH]c2ccc(Cl)cc12)Cc1cccnc1,-1%
7,COc1ccc2nc(NC(=O)CCNS(=O)(=O)c3ccc4c(c3)oc(=O)n4C)sc2c1,-3.3%
8,CCCNC(=O)NC(=O)CSc1nnc(-c2ccncc2)n1CC,-1.1%
9,CCC(C)(C(=O)NC1CCCCC1)N(Cc1ccco1)C(=O)c1ccc2c(c1)OCO2 (configuration not stated),1.2%
10,Cc1ccc(-n2nnc3c(=O)n(CC(=O)c4ccccc4)cnc32)cc1,4.2%
11,Clc1ccc(CSc2nnc(-c3cccnc3)n2Cc2ccco2)c(Cl)c1,-2.8%
12,CCCC(=O)NC(c1ccc(Cl)cc1Cl)c1ccc2cccnc2c1O (configuration not stated),-5.3%
13,CCN(CC)CCNc1nc(C(F)(F)F)nc2c1nnn2Cc1ccccc1,-3.1%
14,O=C(Nc1nc(-c2ccccc2)cs1)c1ccccc1NS(=O)(=O)c1ccc(F)cc1,111% (active)
15,Cc1cc(C)n(-c2cccc(CN3CCC(CO)(Cc4ccccc4)CC3)c2)n1,-3.3%
16,O=C(c1ccc(Cl)cc1)N(Cc1ccc(Br)cc1)N1C(=O)CCC1=O,1.3%
17,Cn1cccc1/C=N/N1CCN(Cc2cccc3ccccc23)CC1,3%
18,Cn1c(=O)c(=O)n(C)c2cc(S(=O)(=O)N3CCCC3C(=O)NCc3cccs3)ccc21 (configuration not stated),1%
19,CCn1c(=O)c(C2=NS(=O)(=O)c3ccccc3N2)c(O)c2ccccc21,54.2% (active)

row,SMILES,activation
1,CCC(C)(C(=O)NC1CCCCC1)N(C)C(=O)c1ccccn1 (configuration not stated),1.2%
2,O=C(c1ccc(=O)[nH]c1)N(Cc1cccs1)C1(C(=O)NC2CCCC2)CCCCC1,5.3%
3,CC(CNC(=O)c1ccc2c(c1)OCO2)c1ccc([N+](=O)[O-])cc1 (configuration not stated),-4.6%
4,Cc1cccc(N2CCN(C(=O)c3cccc(N4CCCC4=O)c3)CC2)c1C,-3.4%
5,Nc1ccc2nc(SCC(=O)c3ccccc3)sc2c1,-1.7%
6,CCCn1c(-c2cccs2)nc2nc3ccccc3nc21,13.8%
7,COc1ccc(C)cc1NC(=O)CSc1nnc(-c2ccccn2)n1Cc1ccco1,1.2%
8,Cc1cccc2cc(CN(Cc3cccs3)C(c3nnnn3C3CCCC3)C(C)C)c(=O)[nH]c12 (configuration not stated),66% (active)
9,Cc1cccc(-n2ccnc2CN2CCN(C(C)C)C(CCO)C2)c1 (configuration not stated),8%
10,CC(=O)NCC(=O)N(Cc1ccco1)C1(C(=O)NC2CCCCC2)CCCCC1,3.8%
11,CC(C)(C)c1cc(C(=O)NC2CC2)n(Cc2ccc(F)cc2)n1,-4.7%
12,CC1=CC(C)(C)N(C)C(=O)N1c1ccc(Cl)cc1,7.6%
13,Cc1cccc(N2CCN(C(=O)C(Cc3ccccc3)n3cccc3)CC2)c1C (configuration not stated),81%
14,CC1CCCN(C(=S)Nc2ccc(S(=O)(=O)N3CCCCC3)cc2)C1 (configuration not stated),-0.4%
15,CN(C)CC(C)(C)CNC(=O)C1CCN(CCCc2ccccc2)CC1,-5.3%
16,CCC(C)(C(=O)NC1CCCC1)N(Cc1cccs1)C(C)=O (configuration not stated),-2.2%
17,O=C(Cc1cccs1)N(Cc1cccs1)C1(C(=O)NC2CCCCC2)CCCCC1,-1.5%
18,CCc1ccccc1NC(=O)c1cccc(N2C(=O)C3C4CCC(C4)C3C2=O)c1 (configuration not stated),3.3%
19,COc1ccc([N+](=O)[O-])cc1NC(=O)COC(=O)c1ccccc1C(=O)c1ccccc1,-5.5%
